The text below walks through data of PubChem BioAssay.

Assay [1] can be described thus: yeast TOR pathway RPL19A-GFP modulators, primary screen, cell-based, S. cerevisiae, multiplex flow cytometry (AID 1862; in the data active = percent of DMSO control GFP below about 86%;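 note: lower values mimic rapamycin by blocking the RPL19A rise seen in DMSO cells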). The note with it: S. cerevisiae RPL19A-GFP strain, flow cytometry fluorescence, 3 h; at 10 µM; stronger effect = lower value.
Assay [2] is described as follows: modulators of MEP2-GFP levels in yeast, primary screen, S. cerevisiae, multiplex flow cytometry (AID 1867;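 active = GFP response, as percent of the DMSO control, above the screen-wide mean plus 3 SD, about 139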;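 note: median GFP channel fluorescence of barcode-gated MEP2-GFP cells measured by flow cytometry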). The note with it: S. cerevisiae MEP2-GFP strain, 3 h, at 10 µM, stronger effect = higher value, 100% means same as DMSO wells.
Assay [3] is described as follows: modulators of CIT2-GFP expression in yeast, primary screen, S. cerevisiae, GFP fusion, multiplex flow cytometry (AID 1870;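 active = percent response above a set limit, the screen-wide mean plus 3 SD, cut at about 130% in these data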;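 note: barcoded CIT2-GFP strain pooled with four other GFP strains with rapamycin as positive control; median GFP fluorescence per well over plate mean of DMSO wells so 100% = DMSO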). The note with it: 3 h, at 10 µM, stronger effect = higher value.
A short description of assay [4]: modulators of LAP4-GFP expression in yeast, primary screen, S. cerevisiae, multiplex flow cytometry (AID 1873;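 active = GFP signal, as percent of the solvent control, above the screen mean plus 3 SD, about 149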). The note with it: 3 h, at 10 µM, stronger effect = higher value.
Assay [5] can be described thus: modulators of AGP1-GFP expression in yeast TOR pathway, primary screen, cell-based, multiplex flow cytometry, S. cerevisiae (AID 1887;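 active = GFP signal above the screen-wide mean plus 3 SD, that is over about 124.5% of the solvent control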;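 note: AGP1-GFP fusion strain of S. cerevisiae within a five-strain barcoded multiplex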). The note with it: 3 h, at 10 µM, stronger effect = higher value.
A short description of assay [6]: inhibitors of CD8+ T cell-vesicle binding, pilot screen, LFA-1/ICAM-1 modulator project, MLPCN validation set, flow cytometry (AID 2523;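 active = response below a set limit, under 55% cells CD8-positive and vesicle-bound, and CD8 cells' 90th-percentile brightness under 279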;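 for vesicle binding response: mean PE anti-B7-1 fluorescence of CD8+ cells relative to row control; 100% = QL9-loaded vesicles with DMSO vehicle in the same plate row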). The note with it: 2C mouse CD8+ T cells, at 7 µM, stronger effect = lower value; double positive events: measured here: CD8+/vesicle+ event percentage.
The target in assay [7] is Integrin beta-1 (Homo sapiens) + Integrin alpha-4 (Homo sapiens) (UniProt P13612+P05556). The assay is described as follows: inhibition of HUTS-21 binding to VLA-4, pilot screen, VLA-4 allosteric modulator project, U937 cells, HUTS-21 mAb, flow cytometry, validation set (AID 2674;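 active = inhibition above 50%, about 3 SD of the validation set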;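 note: antibody binding induced by the VLA-4 ligand LDV present at three times its Kd; 0% = LDV ligand with antibody and no compound and 100% = antibody without LDV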). The note with it: HUTS-21 LIBS mAb binding, at 6.7 µM, stronger effect = higher value, binding induced by LDV ligand.

A short description of assay [8]: superoxide lowering in aged yeast cells, pilot screen, validation compound set (AID 2706;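 active = superoxide response below 65% of plate, a cut near 3 SD across the whole screen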;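 note: yeast exposed to compound for one week at 30 degrees C before staining; 100% = mean of all compound wells on the same plate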). The note with it: S. cerevisiae aging, superoxide DHE fluorescence; at 10 µM; stronger effect = lower value.
The target of assay [9] is Beta-adrenergic receptor kinase 1 (Homo sapiens) (UniProt P25098). Briefly: GRK2 binders displacing RNA aptamer, biochemical, validation, human GRK2, bead flow cytometry (AID 488806;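 active = aptamer binding inhibition above 30%, about 3 SD of noise from non-fluorescent compounds; inactive = inhibition at or below 30%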). The note with it: bead-bound GRK2, FAM-aptamer displacement, at 10 µM, stronger effect = higher value.
Assay [10] addresses Beta-2 adrenergic receptor (Homo sapiens) (UniProt P07550). The assay is described as follows: beta2AR agonists driving receptor internalization, pilot screen, cell-based, FAP fluorogen, flow cytometry, validation set (AID 504459;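 active = percent response above 42, roughly 3 SD of non-fluorescent test compounds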;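 note: agonist-driven loss of surface beta2AR via internalization measured by FAP dye flow cytometry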). The note with it: Am2.2-beta2AR cells, FAP surface receptor flow cytometry; at 10 µM; stronger effect = higher value.
Assay [11] concerns the target AP-2 complex subunit beta (Homo sapiens) (UniProt P63010). Briefly: inhibitors of arrestin peptide binding to AP2, pilot screen, biochemical, validation set, GST-AP2 beads, flow cytometry (AID 504541;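 active = inhibition above 54%, about 3 SD of non-fluorescent compounds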;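 note: AP2 carries R879A mutation and is captured from E. coli lysate; bead-bound FITC arrestin peptide fluorescence measuring arrestin peptide binding to AP2; 0% = DMSO wells and 100% = excess unlabeled arrestin peptide control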). The note with it: FITC arrestin peptide, at 10 µM, stronger effect = higher value, AP2 beta2 appendage fragment, R879A mutant.
Assay [12] can be described thus: yeast V-ATPase proton transport modulators, S. cerevisiae, pHLuorin, HTS validation (AID 504600; in the data active = response above about 15%;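 note: plate controls were DMSO for no effect and reference compound for full effect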). The note with it: S. cerevisiae pHLuorin cytosolic pH, at 10 µM, stronger effect = higher value.
Assay [13] concerns anti-desmoglein-3 scFv antibody binding to human DSG3. Briefly: inhibitors of anti-DSG3 scFv binding to DSG3, pilot screen, biochemical, validation compound set, bead-based, flow cytometry (AID 588368;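 active = binding below the plate cutoff, the plate median minus 3 SD, with a reading above zero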;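 note: signal is the median channel fluorescence of bead-bound GFP antibody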). The note with it: Protein G beads, DSG3-Fc, scFv-GFP binding, at 10 µM, stronger effect = lower value.
A short description of assay [14]: inhibitors of fungal efflux pumps CDR1, CDR2, MDR1, pilot screen, validation compound set, multiplex, phenotypic (AID 588506;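 active = efflux inhibition above 0.42, the validation set average plus 4 SD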;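 note: Nile Red retained in cells so higher fluorescence means more efflux inhibition; 0 = negative control wells and 1 = enniatin B 25 µM full block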). The note with it: S. cerevisiae pump-expressing triplex, Nile Red efflux flow cytometry; at 10 µM; stronger effect = higher value; the pumps come from Candida albicans.
For assay [15], the target named is ATP-binding cassette sub-family B member 6 (Homo sapiens) (UniProt Q9NP58). Briefly: ABCB6 transporter inhibitors, pilot screen, K562-ABCB6 cells, flow cytometry, validation set (AID 588550;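 active = inhibition above the screen-wide mean plus 3 SD, about 51%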;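 note: 0% = DMSO wells and 100% = benzethonium chloride 70 µM positive control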). The note with it: K562-ABCB6 porphyrin accumulation, 1 h, at 10 µM, stronger effect = higher value.
A short description of assay [16]: promoters of myeloid differentiation in arrested cells, primary screen, cell-based, GFP/MAC1 double positive, flow cytometry, validation set (AID 588685).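 Note: compound exposure lasts four days before antibody staining and flow analysis; 0% = DMSO wells and 100% = 5 µM fulvestrant positive control.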 The note with it: ER-HoxA9 marrow cells, stronger effect = higher value, normalized: vehicle 0, fulvestrant 100.

Results filed as inconclusive are left out. Active and inactive are the calls of the source.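 Rule for the calls, unless noted: active = differentiation response of at least 50%, scaled between solvent and reference control, from cells with both markers; inactive = the rest.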

Chain of Integrin beta-1 (Homo sapiens) + Integrin alpha-4 (Homo sapiens) (P05556 whole entry, looked up): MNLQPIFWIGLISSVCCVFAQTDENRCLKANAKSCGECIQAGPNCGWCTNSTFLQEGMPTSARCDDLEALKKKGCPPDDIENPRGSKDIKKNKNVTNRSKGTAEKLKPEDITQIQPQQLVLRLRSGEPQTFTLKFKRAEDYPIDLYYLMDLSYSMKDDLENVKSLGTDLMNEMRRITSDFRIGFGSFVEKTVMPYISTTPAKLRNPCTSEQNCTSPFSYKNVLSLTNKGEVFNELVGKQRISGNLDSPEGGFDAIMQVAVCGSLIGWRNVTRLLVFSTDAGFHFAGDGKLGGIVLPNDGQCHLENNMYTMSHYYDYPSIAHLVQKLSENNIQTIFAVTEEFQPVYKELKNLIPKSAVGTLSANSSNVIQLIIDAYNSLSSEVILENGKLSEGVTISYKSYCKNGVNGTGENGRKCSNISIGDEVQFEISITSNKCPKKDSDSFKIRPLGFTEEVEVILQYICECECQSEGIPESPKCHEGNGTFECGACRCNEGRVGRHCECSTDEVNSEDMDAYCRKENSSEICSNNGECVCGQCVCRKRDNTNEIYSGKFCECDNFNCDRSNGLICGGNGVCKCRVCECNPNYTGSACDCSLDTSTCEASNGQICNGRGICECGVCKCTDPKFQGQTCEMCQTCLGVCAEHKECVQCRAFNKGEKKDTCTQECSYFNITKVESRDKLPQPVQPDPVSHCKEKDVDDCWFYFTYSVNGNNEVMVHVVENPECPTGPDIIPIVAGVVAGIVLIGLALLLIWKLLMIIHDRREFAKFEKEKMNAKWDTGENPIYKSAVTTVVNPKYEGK
Chain of Integrin beta-1 (Homo sapiens) + Integrin alpha-4 (Homo sapiens) (P13612 whole entry, looked up): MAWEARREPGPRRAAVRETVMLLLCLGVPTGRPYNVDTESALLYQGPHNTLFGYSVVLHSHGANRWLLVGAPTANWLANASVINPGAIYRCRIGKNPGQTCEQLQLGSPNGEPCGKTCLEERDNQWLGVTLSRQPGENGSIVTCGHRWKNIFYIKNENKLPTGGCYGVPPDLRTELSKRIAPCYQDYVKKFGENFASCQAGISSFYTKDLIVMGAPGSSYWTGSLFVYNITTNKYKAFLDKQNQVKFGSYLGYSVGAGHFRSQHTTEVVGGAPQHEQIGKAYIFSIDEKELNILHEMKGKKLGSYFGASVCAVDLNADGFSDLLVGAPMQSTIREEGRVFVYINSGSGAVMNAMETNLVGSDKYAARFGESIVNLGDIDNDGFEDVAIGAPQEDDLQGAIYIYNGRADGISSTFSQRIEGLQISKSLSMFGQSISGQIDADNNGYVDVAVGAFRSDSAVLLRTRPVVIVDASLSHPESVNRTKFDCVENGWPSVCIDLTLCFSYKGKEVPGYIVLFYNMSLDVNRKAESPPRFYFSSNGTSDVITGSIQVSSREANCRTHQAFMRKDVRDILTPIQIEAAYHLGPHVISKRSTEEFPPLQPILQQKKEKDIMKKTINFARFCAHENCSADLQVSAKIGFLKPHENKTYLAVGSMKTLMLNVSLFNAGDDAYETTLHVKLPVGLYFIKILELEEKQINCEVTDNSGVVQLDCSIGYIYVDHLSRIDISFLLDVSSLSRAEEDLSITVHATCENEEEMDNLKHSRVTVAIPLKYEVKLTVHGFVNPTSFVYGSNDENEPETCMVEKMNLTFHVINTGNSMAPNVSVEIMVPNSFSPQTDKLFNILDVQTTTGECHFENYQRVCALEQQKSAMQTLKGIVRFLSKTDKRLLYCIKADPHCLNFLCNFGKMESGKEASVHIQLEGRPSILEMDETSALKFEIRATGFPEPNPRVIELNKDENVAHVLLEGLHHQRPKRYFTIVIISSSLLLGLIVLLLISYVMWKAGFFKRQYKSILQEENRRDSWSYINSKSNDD
Chain of Beta-2 adrenergic receptor (Homo sapiens) (P07550 whole entry, looked up): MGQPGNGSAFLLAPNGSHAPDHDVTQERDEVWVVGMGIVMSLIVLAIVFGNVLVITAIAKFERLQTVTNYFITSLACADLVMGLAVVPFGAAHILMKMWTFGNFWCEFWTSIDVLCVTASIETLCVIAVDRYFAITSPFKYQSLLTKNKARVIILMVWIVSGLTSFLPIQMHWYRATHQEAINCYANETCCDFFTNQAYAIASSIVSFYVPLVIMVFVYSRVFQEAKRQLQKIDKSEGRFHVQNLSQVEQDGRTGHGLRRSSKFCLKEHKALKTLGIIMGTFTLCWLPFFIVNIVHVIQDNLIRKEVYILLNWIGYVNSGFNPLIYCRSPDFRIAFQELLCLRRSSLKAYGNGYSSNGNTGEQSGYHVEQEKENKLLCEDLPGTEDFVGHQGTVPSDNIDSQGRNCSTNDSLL
Chain of ATP-binding cassette sub-family B member 6 (Homo sapiens) (Q9NP58 whole entry, looked up): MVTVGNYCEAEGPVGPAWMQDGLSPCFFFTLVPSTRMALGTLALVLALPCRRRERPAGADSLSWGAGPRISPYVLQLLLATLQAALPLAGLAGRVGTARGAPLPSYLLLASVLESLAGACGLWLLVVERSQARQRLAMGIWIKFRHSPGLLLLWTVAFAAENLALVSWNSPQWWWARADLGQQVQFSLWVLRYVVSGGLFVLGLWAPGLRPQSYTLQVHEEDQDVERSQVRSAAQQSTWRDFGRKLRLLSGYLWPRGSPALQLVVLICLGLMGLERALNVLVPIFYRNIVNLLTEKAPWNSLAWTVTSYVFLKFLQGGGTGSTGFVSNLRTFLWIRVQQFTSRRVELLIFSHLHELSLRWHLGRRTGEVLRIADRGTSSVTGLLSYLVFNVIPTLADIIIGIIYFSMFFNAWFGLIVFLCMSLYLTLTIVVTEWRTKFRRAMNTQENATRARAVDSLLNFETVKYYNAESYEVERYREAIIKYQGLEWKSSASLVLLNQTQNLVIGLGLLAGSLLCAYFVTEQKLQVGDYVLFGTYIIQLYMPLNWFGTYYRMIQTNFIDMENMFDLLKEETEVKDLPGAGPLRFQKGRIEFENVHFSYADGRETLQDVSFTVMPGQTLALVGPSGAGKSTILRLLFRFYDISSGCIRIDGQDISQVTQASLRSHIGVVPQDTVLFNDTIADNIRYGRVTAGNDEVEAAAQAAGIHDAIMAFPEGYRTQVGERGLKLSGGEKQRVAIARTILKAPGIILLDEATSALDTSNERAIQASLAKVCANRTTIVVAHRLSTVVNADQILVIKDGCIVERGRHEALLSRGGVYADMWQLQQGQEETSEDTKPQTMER
Chain of AP-2 complex subunit beta (Homo sapiens) (P63010 whole entry, looked up, the tested form may be a part, one chain of several): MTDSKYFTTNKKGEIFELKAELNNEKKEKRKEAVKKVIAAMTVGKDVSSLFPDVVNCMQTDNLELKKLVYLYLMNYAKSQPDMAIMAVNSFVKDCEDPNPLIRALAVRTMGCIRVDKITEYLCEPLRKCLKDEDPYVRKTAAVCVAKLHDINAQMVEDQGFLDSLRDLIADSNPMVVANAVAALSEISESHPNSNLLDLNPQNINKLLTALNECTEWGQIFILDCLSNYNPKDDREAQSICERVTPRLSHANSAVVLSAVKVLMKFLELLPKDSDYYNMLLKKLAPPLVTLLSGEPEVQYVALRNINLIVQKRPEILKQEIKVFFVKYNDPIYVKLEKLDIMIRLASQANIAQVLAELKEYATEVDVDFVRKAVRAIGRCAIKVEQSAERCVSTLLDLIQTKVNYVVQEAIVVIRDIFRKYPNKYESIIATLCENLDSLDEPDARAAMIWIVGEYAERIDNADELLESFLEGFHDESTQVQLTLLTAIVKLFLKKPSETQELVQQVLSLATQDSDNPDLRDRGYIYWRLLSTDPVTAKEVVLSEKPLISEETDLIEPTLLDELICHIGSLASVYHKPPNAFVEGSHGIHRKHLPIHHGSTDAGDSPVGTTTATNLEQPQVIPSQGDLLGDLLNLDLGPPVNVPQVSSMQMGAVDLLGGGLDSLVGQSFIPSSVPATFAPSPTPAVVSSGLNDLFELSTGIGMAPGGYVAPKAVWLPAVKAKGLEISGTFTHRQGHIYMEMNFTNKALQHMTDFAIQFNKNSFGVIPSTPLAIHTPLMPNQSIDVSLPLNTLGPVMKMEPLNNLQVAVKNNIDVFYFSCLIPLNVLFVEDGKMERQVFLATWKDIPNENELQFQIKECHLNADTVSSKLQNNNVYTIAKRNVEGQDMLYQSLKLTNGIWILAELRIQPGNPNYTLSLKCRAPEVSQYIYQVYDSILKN
Chain of Beta-adrenergic receptor kinase 1 (Homo sapiens) (P25098 whole entry, looked up): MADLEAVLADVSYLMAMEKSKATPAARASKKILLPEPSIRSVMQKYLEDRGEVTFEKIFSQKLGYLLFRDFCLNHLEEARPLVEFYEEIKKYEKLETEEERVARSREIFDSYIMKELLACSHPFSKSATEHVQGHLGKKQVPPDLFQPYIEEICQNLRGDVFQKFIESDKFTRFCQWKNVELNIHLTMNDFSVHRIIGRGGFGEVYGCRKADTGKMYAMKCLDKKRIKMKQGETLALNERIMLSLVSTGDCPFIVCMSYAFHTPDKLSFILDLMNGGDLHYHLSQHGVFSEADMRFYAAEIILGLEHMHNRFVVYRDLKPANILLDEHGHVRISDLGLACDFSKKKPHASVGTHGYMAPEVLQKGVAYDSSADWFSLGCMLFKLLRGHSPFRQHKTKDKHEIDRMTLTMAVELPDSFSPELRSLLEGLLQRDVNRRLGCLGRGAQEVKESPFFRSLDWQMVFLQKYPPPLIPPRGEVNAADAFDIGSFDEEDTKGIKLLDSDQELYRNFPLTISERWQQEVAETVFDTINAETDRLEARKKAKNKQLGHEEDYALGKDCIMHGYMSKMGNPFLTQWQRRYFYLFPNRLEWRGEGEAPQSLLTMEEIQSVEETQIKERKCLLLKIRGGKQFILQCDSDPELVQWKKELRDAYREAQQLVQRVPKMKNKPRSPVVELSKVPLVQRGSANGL

Turning to `CN1[C@@H]2CC[C@H]1CC(OC(=O)C(CO)c1ccccc1)C2` (stereo not given in full), the percent of DMSO control GFP in [1] was 99.6% (inactive). Further, the results for the GFP response vs DMSO in assay [2] and in [4] were 97.7% (inactive) and 86.1% (inactive), respectively. For the same compound, the percent response of DMSO control in assay [3] was 103% (inactive). Moreover, in [5], the GFP response, % of DMSO is 98% (inactive). In [6], this compound yielded a double positive events of 61.1%. Besides, the vesicle binding response in [6] was 163% (inactive). The results for the inhibition in assay [7], in assay [11] and in assay [15] were 8.29% (inactive), -4.27% (inactive) and 7% (inactive), respectively. The superoxide response (% of plate) in assay [8] was 113% (inactive). In addition, the aptamer binding inhibition in [9] was 25% (inactive). Besides, the response is -0.25% (inactive) in [10] and 3.64% (inactive) in [12]. Besides, the binding (% of control) in [13] was 101% (inactive). The efflux inhibition (fraction of control) in assay [14] is -0.205 (inactive). In addition, in [16], the differentiation response was -13.3% (inactive).
`CCCCCCCCNC(C)C(O)c1ccc(SC(C)C)cc1` (stereo not given): the percent of DMSO control GFP in assay [1] is 93.5% (inactive). Moreover, the GFP response vs DMSO in [2] is 130% (inactive); in [4], 85.3% (inactive). Moreover, the percent response of DMSO control in assay [3] is 102% (inactive). The GFP response, % of DMSO in assay [5] is 92.2% (inactive). The double positive events in [6] worked out at 38.1%. The vesicle binding response in assay [6] is 47.2% (active). In addition, the inhibition in [7] is -12% (inactive); in [11] it was 15.9% (inactive); in assay [15] it was 11% (inactive). Further, the superoxide response (% of plate) in assay [8] is 115% (inactive). Further, the aptamer binding inhibition in [9] is -13% (inactive). Further, the response is 10.9% (inactive) in assay [10] and -2.14% (inactive) in assay [12]. In addition, the binding (% of control) in assay [13] is 109% (inactive). Besides, in assay [14], the efflux inhibition (fraction of control) was -0.17 (inactive). In addition, in [16], the differentiation response is 2.46% (inactive).
In the case of `O=C1CN(O)C=C2N=c3ccccc3=C2N1c1ccc([N+](=O)[O-])cc1`, in [1], the percent of DMSO control GFP was 106% (inactive). Besides, the GFP response vs DMSO in assay [2] was 108% (inactive); in [4] it was 101% (inactive). Besides, the percent response of DMSO control in assay [3] is 107% (inactive). The GFP response, % of DMSO in assay [5] is 107% (inactive). In [6], this compound showed a double positive events of 61.3%. Further, the vesicle binding response in assay [6] was 124% (inactive). Moreover, the inhibition was -17.2% (inactive) in assay [7], -5.08% (inactive) in assay [11] and 19% (inactive) in assay [15]. The superoxide response (% of plate) in assay [8] is 106% (inactive). Further, the aptamer binding inhibition in assay [9] is 2% (inactive). Moreover, the results for the response in assay [10] and in assay [12] were -10.9% (inactive) and 1% (inactive), respectively. Also, the binding (% of control) in assay [13] is 100% (inactive). For the same compound, in assay [14], the efflux inhibition (fraction of control) was -0.13 (inactive). Besides, in assay [16], the differentiation response is -3.11% (inactive).
Turning to `CCOc1ccc2oc(-c3ccccc3)c(C(=O)O)c2c1`, the percent of DMSO control GFP in [1] is 97.8% (inactive). Further, the GFP response vs DMSO was 108% (inactive) in assay [2] and 110% (inactive) in assay [4]. For the same compound, the percent response of DMSO control in [3] is 100% (inactive). In addition, the GFP response, % of DMSO in assay [5] was 105% (inactive). Also, the double positive events in assay [6] was 65.1%. The vesicle binding response in assay [6] is 204% (inactive). The inhibition in [7] is 5.69% (inactive); in [11] it was 7.05% (inactive); in assay [15], 9% (inactive). Also, the superoxide response (% of plate) in assay [8] is 102% (inactive). For the same compound, the aptamer binding inhibition in assay [9] is 6% (inactive). Further, the response in assay [10] was -17.2% (inactive); in assay [12], 1.4% (inactive). In assay [13], the binding (% of control) is 101% (inactive). In addition, the efflux inhibition (fraction of control) in assay [14] is -0.04 (inactive). Further, the differentiation response in assay [16] was 1.91% (inactive).
On to `CC12CN3CC(C)(CN(C1)C3c1ccc(Br)cc1O)C2` (stereo not given), for which the percent of DMSO control GFP in [1] is 101% (inactive). Further, the GFP response vs DMSO is 108% (inactive) in assay [2] and 123% (inactive) in assay [4]. The percent response of DMSO control in [3] was 108% (inactive). Besides, the GFP response, % of DMSO in assay [5] was 106% (inactive). Also, the double positive events in [6] stood at 57.2%. Further, in assay [6], the vesicle binding response is 197% (inactive). Moreover, the inhibition in assay [7] was 6.55% (inactive); in assay [11] it was -45.4% (inactive); in [15], -1% (inactive). Also, the superoxide response (% of plate) in assay [8] is 127% (inactive). Besides, in assay [9], the aptamer binding inhibition was -3% (inactive). Also, the values for the response in assay [10] and in assay [12] were -11.7% (inactive) and 19% (active), respectively. Also, the binding (% of control) in assay [13] was 103% (inactive). The efflux inhibition (fraction of control) in [14] is 0.21 (inactive). The differentiation response in [16] was 2.89% (inactive).
